{"source": "paper PMC7819943", "about": "“Rice protein-binding microarrays: a tool to detect cis-acting elements near promoter regions in rice”", "note": "In all, about 68,000 sequences were measured (“fluorescence intensity (a.u.)”: median about 9,100, highest 2% from about 16,000 on). The sample as a whole holds a higher share of the highest values than the screen did."}
{"molecular_target": "OsWRKY34 (Oryza sativa, UniProt Q0JBA9 1-250)", "sequence (Q0JBA9 entry or part of it)": "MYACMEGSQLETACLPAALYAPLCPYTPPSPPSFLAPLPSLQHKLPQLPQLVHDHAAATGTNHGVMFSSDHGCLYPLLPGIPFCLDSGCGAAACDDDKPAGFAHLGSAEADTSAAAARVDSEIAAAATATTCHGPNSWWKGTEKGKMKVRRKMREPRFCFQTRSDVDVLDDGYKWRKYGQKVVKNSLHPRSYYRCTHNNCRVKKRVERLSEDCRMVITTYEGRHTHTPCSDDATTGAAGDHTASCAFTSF", "experiment": "protein-binding microarray (RPBM); PBS, 2% BSA, 51.3 ng/ul salmon testes DNA, 50 uM zinc acetate, 200 nM TF, 25 C, 1 h; high values mean tight binding", "details": "protein: recombinant; tags: N-terminal polyhistidine and DsRed monomer fusion (pET32a); label: CyDye5-dUTP incorporated in the synthesized complementary strand; 3' TTTTT single-stranded linker to array surface; dsDNA, one strand shown", "how_it_was_run": "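The binding signal is fluorescence intensity per feature, in arbitrary units, read on an Axon 4000B scanner. Polyhistidine- and DsRed-tagged transcription factors (N-terminal fusions) from E. coli BL21-CodonPlus were purified on Ni–NTA and applied at 200 nM for 1 h at 25 °C to a double-stranded, BSA-blocked custom Agilent array in buffer with 50 µM zinc acetate.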"}
{"sequence": "AGTCAAATTTGTTTTTTTTCGTTGCAACTTGTATAATTTACGGAGTCACCTAGTGCAG", "binding signal": "9430 fluorescence intensity (a.u.)"}
{"sequence": "GTTCTCGATGTGTTCTAAAATTTTGTTGTTTATAATTTTTCGGAGTCACCTAGTGCAG", "binding signal": "8190 fluorescence intensity (a.u.)"}
{"sequence": "GCCGCCATCCCCACCATCGCCGTCGCCGTCGCCTCGCCTCCGGAGTCACCTAGTGCAG", "binding signal": "13300 fluorescence intensity (a.u.)"}
{"sequence": "CCGCTCTCCTACTGCTCGGCCAACCAGTCATGCACACATACGGAGTCACCTAGTGCAG", "binding signal": "8790 fluorescence intensity (a.u.)"}
{"sequence": "GGCGAGTGGCGGATTTGTTTTTGGTTTGTTTTTGAGTTTGCGGAGTCACCTAGTGCAG", "binding signal": "9060 fluorescence intensity (a.u.)"}
{"sequence": "TCTCAGCGGCCCGAACCTGTCTACGTCGCCCGTGTCTTGTCGGAGTCACCTAGTGCAG", "binding signal": "11200 fluorescence intensity (a.u.)"}
{"sequence": "CGCTGTTGACTTTTTTAAAAATGTTTGACCGTTCATCTTACGGAGTCACCTAGTGCAG", "binding signal": "33600 fluorescence intensity (a.u.)"}
{"sequence": "CCAACCACTCCATCATCATTCGCAATCCAATCTCGCTCTTCGGAGTCACCTAGTGCAG", "binding signal": "9230 fluorescence intensity (a.u.)"}
{"sequence": "TACTCCGTACAAATTTTCTTCTGGATCCCACCTCTGCTCTCGGAGTCACCTAGTGCAG", "binding signal": "9050 fluorescence intensity (a.u.)"}
{"sequence": "CAATGGAGGGGTGTTTTTTTTTCTATTTTTCTAAATAATTCGGAGTCACCTAGTGCAG", "binding signal": "14800 fluorescence intensity (a.u.)"}
{"sequence": "GGTGGTCTTCTTTTTTTGCGGTGGAGTTGGATTTGGGTTGCGGAGTCACCTAGTGCAG", "binding signal": "13000 fluorescence intensity (a.u.)"}
{"sequence": "TTACACATTTCTTTTTCATCACTGCTGATATGTTATCCTTCGGAGTCACCTAGTGCAG", "binding signal": "9940 fluorescence intensity (a.u.)"}
{"sequence": "TGACGACGCCATTGACTTTTGAACACATGTTTGACCATTCCGGAGTCACCTAGTGCAG", "binding signal": "15900 fluorescence intensity (a.u.)"}
{"sequence": "TCCGGTTCGTTATTTTTATTTTTCTCAGGGAAAAAAAATCCGGAGTCACCTAGTGCAG", "binding signal": "8060 fluorescence intensity (a.u.)"}
{"sequence": "CTGTCGTGTTTCCTCTGATTAGTTCATACAGCATCTGTTACGGAGTCACCTAGTGCAG", "binding signal": "17600 fluorescence intensity (a.u.)"}
{"sequence": "ATGGCCGCTGTCTTATGTCGTCTCGTTCAAATAAAATCTCCGGAGTCACCTAGTGCAG", "binding signal": "8370 fluorescence intensity (a.u.)"}
{"sequence": "TTGACCTGCTAGCCTTTTTTTTTTCGCAAATCTATTCCTGCGGAGTCACCTAGTGCAG", "binding signal": "8440 fluorescence intensity (a.u.)"}
{"sequence": "GGGTGTTATGAGTTGTGTTTGCTGTAGCTTGTCAGCTGTTCGGAGTCACCTAGTGCAG", "binding signal": "10600 fluorescence intensity (a.u.)"}
{"sequence": "AAACAGGTCACTACTATCCTCCATATATATATATTTTAGACGGAGTCACCTAGTGCAG", "binding signal": "9110 fluorescence intensity (a.u.)"}
{"sequence": "GACCACTAGCAGCCTCGTAACGTTTGCCTCATTTCATCAGCGGAGTCACCTAGTGCAG", "binding signal": "10500 fluorescence intensity (a.u.)"}
{"sequence": "CAGATCGACTCGACTCGACCAGGTTCTCTCGTTTTTACTCCGGAGTCACCTAGTGCAG", "binding signal": "9940 fluorescence intensity (a.u.)"}
{"sequence": "GCTTTATCGTGCAAACACCTAAGCTGATAAAGGCAAAGGTCGGAGTCACCTAGTGCAG", "binding signal": "23200 fluorescence intensity (a.u.)"}
{"sequence": "AAATTTGTATAGACGTTTGCTTTTAACTTAGTCCTAAATTCGGAGTCACCTAGTGCAG", "binding signal": "9130 fluorescence intensity (a.u.)"}
{"sequence": "GCGGAGGCAGGGAGGGTTTTGGAATTTTCGGCCGCCGTTGCGGAGTCACCTAGTGCAG", "binding signal": "10100 fluorescence intensity (a.u.)"}
{"sequence": "ACTGTTTATAGGGTAGGGGTAAGGTTGTGTTCATATAGGTCGGAGTCACCTAGTGCAG", "binding signal": "11700 fluorescence intensity (a.u.)"}
{"sequence": "TGCCAAAGCTCTATCCATTTTGCCTCTACTCAATCGTCCACGGAGTCACCTAGTGCAG", "binding signal": "10200 fluorescence intensity (a.u.)"}
{"sequence": "GTTGTTGACTTTTTAAAATTTGTTTGACCATTCATCTTATCGGAGTCACCTAGTGCAG", "binding signal": "23100 fluorescence intensity (a.u.)"}
{"sequence": "TTAGCACATGTTTGACCGTTCGTCTTATTCAAAATTTTTTCGGAGTCACCTAGTGCAG", "binding signal": "12600 fluorescence intensity (a.u.)"}
{"sequence": "CGCGCCGGGTGGCGTTGGTGTTGGCGCCGGGGAGGGTCAGCGGAGTCACCTAGTGCAG", "binding signal": "9140 fluorescence intensity (a.u.)"}
{"sequence": "GTGGGGTCGGGTACTCGCGTGGGCCCACCTGGCCGGTCAACGGAGTCACCTAGTGCAG", "binding signal": "10200 fluorescence intensity (a.u.)"}
{"sequence": "GGCGGCGGCGGCGGGGCGGCGTGGCGCCGAGGGAGGGGAACGGAGTCACCTAGTGCAG", "binding signal": "12500 fluorescence intensity (a.u.)"}
{"sequence": "TAGGTAGGGTGGTGGCGGGCGGGCTCCCGCAGCCAGTGGCCGGAGTCACCTAGTGCAG", "binding signal": "11100 fluorescence intensity (a.u.)"}
{"sequence": "CGAGGAGCGGGGTGGGGTCGGAGGCGGGGAGGGAGGACGCCGGAGTCACCTAGTGCAG", "binding signal": "16100 fluorescence intensity (a.u.)"}
{"sequence": "GGTCAAATACGTACTAAAAAGTCAACGGTGTCAAACATTTCGGAGTCACCTAGTGCAG", "binding signal": "12900 fluorescence intensity (a.u.)"}
{"sequence": "CGGGGAAGGAGAGGGGCGTTAGGGAGGAGGGGCGCACAGACGGAGTCACCTAGTGCAG", "binding signal": "16800 fluorescence intensity (a.u.)"}
{"sequence": "CTCCGTCCTTAAATATTTGACGTCGTTGACTTTTTTAAACCGGAGTCACCTAGTGCAG", "binding signal": "26000 fluorescence intensity (a.u.)"}
{"sequence": "TTATTTTCTCCACTCACTACTTGTTCGTTTAGCAATTTGTCGGAGTCACCTAGTGCAG", "binding signal": "8750 fluorescence intensity (a.u.)"}
{"sequence": "ACACTTTGACTCTTTGATTTAGTAAGCTCGAGTTTATTTTCGGAGTCACCTAGTGCAG", "binding signal": "9030 fluorescence intensity (a.u.)"}
{"sequence": "TCCTCCGAATCCCAATCTCTCGCAGTTCGTTCGAGGAGCTCGGAGTCACCTAGTGCAG", "binding signal": "8540 fluorescence intensity (a.u.)"}
{"sequence": "GGTGTTTGGTTGGAGGGATTAAAGTGGGGCTAAACTTTAGCGGAGTCACCTAGTGCAG", "binding signal": "9950 fluorescence intensity (a.u.)"}
{"sequence": "AACTATTTTCATCCCTCGAGGACATATCTCCTCGTTGTTTCGGAGTCACCTAGTGCAG", "binding signal": "11100 fluorescence intensity (a.u.)"}
{"sequence": "GTAGTTTTGTGAAATTTACTTTTTTTTTTTTTTTTGATAACGGAGTCACCTAGTGCAG", "binding signal": "9770 fluorescence intensity (a.u.)"}
{"sequence": "CGTGGTGGTGGTAGGGGAGGGGATGGATGATATGGCGTGACGGAGTCACCTAGTGCAG", "binding signal": "22400 fluorescence intensity (a.u.)"}
{"sequence": "GACGTGGCTATGGGTGGGCGTTGCGAGCCGGCATTTTATACGGAGTCACCTAGTGCAG", "binding signal": "16400 fluorescence intensity (a.u.)"}
{"sequence": "TCCTCTTGCAAAAAAAACACACACACACACGCACACAACTCGGAGTCACCTAGTGCAG", "binding signal": "10200 fluorescence intensity (a.u.)"}
{"sequence": "AGTGAACTTGGTTCTGTGGTTGCATGTATTTGGTGGAGGGCGGAGTCACCTAGTGCAG", "binding signal": "9170 fluorescence intensity (a.u.)"}
